Reference: PubChem BioAssay AID1159580 (chemical genetic matrix, 2015)
The whole screen tested about 5,500 compounds, of which about 2,000 (36%) were called active. Inconclusive results (about 18%) are left out. No stated cut-off is given here; in the data, active means normalized growth mostly below about 0.91 (no sharp cut-off); inconclusive means no clear call, values can overlap the other calls; inactive means mostly above about 0.92. This is one part of the list.

Experiment: chemical genetic growth profiling, strain panel (AID 1159580);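 further: tested at 20 µM; growth read once vehicle control cultures reached saturation at 30 °C; 1 = growth at the plate median or of vehicle wells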
Settings: S. cerevisiae deletion strains, growth OD

Measured: normalized growth

CCOC(=O)C1C(=O)C=C(c2cccs2)CC1c1ccc(OC)c(OC)c1Cl (stereo unspecified)
inactive: locus YAL013W, strain DEP1, stronger effect = lower value 0.988 | locus YBR229C, strain ROT2, stronger effect = lower value 0.991 | locus YDL101C, strain DUN1, stronger effect = lower value 0.995 | locus YDL134C, strain PPH21, stronger effect = lower value 0.989 | locus YDR150W, strain NUM1, stronger effect = lower value 0.968 | locus YEL061C, strain CIN8, stronger effect = lower value 1.01 | locus YGR078C, strain PAC10, stronger effect = lower value 0.979 | locus YHR030C, strain SLT2, stronger effect = lower value 0.874 | locus YHR087W, strain rtc3, stronger effect = lower value 0.998 | locus YJR043C, strain POL32, stronger effect = lower value 0.983 | locus YJR075W, strain HOC1, stronger effect = lower value 0.974 | locus YLR039C, strain RIC1, stronger effect = lower value 0.863 | locus YLR058C, strain SHM2 (second series), stronger effect = lower value 0.992 | locus YLR085C, strain ARP6, stronger effect = lower value 1 | locus YML094W, strain GIM5, stronger effect = lower value 1.03 | locus YMR219W, strain ESC1, stronger effect = lower value 0.993 | locus YMR263W, strain SAP30, stronger effect = lower value 1.01 | locus YNL153C, strain GIM3, stronger effect = lower value 0.988 | locus YNL298W, strain CLA4 (second series), stronger effect = lower value 0.976 | locus YNL322C, strain KRE1, stronger effect = lower value 0.993 | locus YNR030W, strain Alg12, stronger effect = lower value 0.968 | locus YOL006C, strain TOP1, stronger effect = lower value 0.895 | locus YPL055C, strain LGE1, stronger effect = lower value 1.04 | locus YPL241C, strain CIN2, stronger effect = lower value 1.01 | locus YPR135W, strain CTF4, stronger effect = lower value 0.843
active: locus YLR262C, strain YPT6, stronger effect = lower value 0.796
